# Measurements published in PubChem BioAssay AID1011 (National Center for Advancing Translational Sciences (NCATS), 2008).
# Calls of active or inactive are those of the source. Calls follow the shape of the full dose curve.
# Assay: Confirmation Concentration-Response Assay for Inhibitors of the Schistosoma mansoni Redox Cascade
# Settings: S. mansoni TGR/Prx2 coupled, NADPH fluorescence kinetics
# Description: NIH Molecular Libraries Screening Centers Network [MLSCN] NIH Chemical Genomics Center [NCGC] MLSCN Grant: MH076449-01 Assay Provider: Prof David Williams, Illinois State University This is a confirmation assay for PubChem BioAssay AID 448. Schistosoma mansoni, a causative agent of schistosomiasis, resides in the bloodstream of their host up to 30 years without being eliminated by the host immune attack. One proposed survival mechanism is the production of an antioxidant "firewall" that neutralizes the oxidative assault of the host's immune attack. Schistosoma mansoni peroxiredoxins (Prx) are important parasite antioxidant proteins that play a crucial role in redox balance mechanisms. […] First, the proteins are essential for the parasite survival. […] Third, the protein(s) is amenable for study at the molecular level and can be produced in bacteria in large quantities, in soluble and active form. Inhibition of Prx activity was screened in a coupled-enzyme format with reducing equivalents being transferred from NADPH to […] via thioredoxin/glutathione reductase (TGR)-catalyzed reaction, then from thioredoxin to hydrogen peroxide via Prx-catalyzed electron transfer. A decrease in the fluorescence intensity of NADPH was used to measure the enzyme activity. Purified S. mansoni TGR and Prx were provided by Professor David L. Williams, Illinois State University.
# Buffer: 100 mM phosphate buffer, pH 7.4, 10 mM EDTA, 0.01% Tween-20. […] 100 uM NADPH/25 nM TGR/700 uM GSH/50 nM Prx2 mixture in columns 1, 2, 5-48. Titration of control potassium antimonyl tartrate (PAT, from 1 mM, then 1:5) pin-transferred to lower half of column 2. Column 1 and upper half of column 2 are neutral (100% activity). Assay Steps: Three uL of reagents were dispensed to 1536-well Greiner black plates. Compounds and controls (20 nL) were transferred via Kalypsys PinTool. The plates were incubated for 15 min at room temperature, and then a 1 uL aliquot of 400 uM NADPH/700 uM GSH was added, immediately followed by a 1uL aliquot of 2.5 mM H2O2 (to start the reaction). The plate was transferred to ViewLux (Perkin-Elmer) High-throughput CCD imager where kinetic measurements (every 30 sec, for a total of 8 min) of NADPH fluorescence were taken using 365 nm excitation/450 nm emission filter set. During dispense, enzyme-containing reagent bottles were kept submerged into 4 deg C water bath to minimize degradation.
Compound,outcome,Potency
CCN1C(=O)c2cccc3cccc1c23,inactive,
COC(=O)C(C(=O)OC)c1cc(Br)c2noc3c2c1C(=O)c1ccccc1-3,,0.12 µM (active)
Cc1conc1C(=O)c1no[n+]([O-])c1C(=O)c1nocc1C,inactive,
O=C(c1cccs1)c1no[n+]([O-])c1C(=O)c1cccs1,,1.48 µM (active)
CC1=CC(=O)NP(=O)(Oc2ccc(Cl)cc2)N1 (stereo not drawn),,0.42 µM (active)
CCOC(=O)C(C(=O)OCC)c1cc(Br)c2noc3c2c1C(=O)c1ccccc1-3,inactive,
CC1=CC(=O)NP(=O)(Oc2ccccc2)N1 (stereo not drawn),,2.03 µM (active)
COc1ccc(S(=O)(=O)N(CCCN2CCCC2=O)Cc2cc3c(C)ccc(C)c3[nH]c2=O)cc1,,50.1 µM (active)
O=C(c1ccco1)c1no[n+]([O-])c1C(=O)c1ccco1,,1.52 µM (active)
COc1ccc2cc(CN(C[C@H]3COCCO3)S(=O)(=O)c3ccc(Cl)cc3)c(=O)[nH]c2c1,inactive,
COc1ccc(S(=O)(=O)N(Cc2cc3ccc(OC)cc3[nH]c2=O)C[C@H]2COCCO2)cc1,,66.3 µM (active)
O=P(Nc1ccccc1F)(c1ccccc1)c1nc2ccccc2s1 (stereo not drawn),,23.9 µM (active)
CCOc1ccc(OP2(=O)NC(=O)C=C(C)N2)cc1 (stereo not drawn),,0.18 µM (active)
Cc1cc2cc(CN(CCCN3CCCC3=O)S(=O)(=O)c3ccc(F)cc3)c(=O)[nH]c2cc1C,inactive,
CN1C(=O)c2cccc3cccc1c23,inactive,
COc1ccc2cc(CN(C[C@H]3COCCO3)S(=O)(=O)c3ccccc3)c(=O)[nH]c2c1,inactive,
CCCCOc1cc(Br)c2noc3c2c1C(=O)c1ccccc1-3,,0.8 µM (active)
COc1ccc(C(=O)c2no[n+]([O-])c2C(=O)c2ccc(OC)cc2)cc1,,4.67 µM (active)
O=C1c2cccc3cccc(c23)N1Cc1ccccc1,inactive,
Cc1ccc(S(=O)(=O)N(CCCN2CCCC2=O)Cc2cc3c(C)ccc(C)c3[nH]c2=O)cc1,inactive,
CC1=CC(=O)NP(=O)(Oc2ccc3ccccc3c2)N1 (stereo not drawn),,0.12 µM (active)
Cc1cc(C)c2cc(CN(CC3COCCO3)S(=O)(=O)c3ccc(Cl)cc3)c(=O)[nH]c2c1 (stereo not drawn),inactive,
CCOCN1C(=O)c2cccc3cccc1c23,inactive,
